In the library only some 1.4% were active in any assay of this set; here they are far more common.
PrPC surface inh = reduces human prion protein on the cell surface. P04156. cell surface PrPC, TR-FRET read-out. inhibition, % at 13.8 µM. hit rate 0.43% among 370,000; in the data active means inhibition above about 24%
BH1578 lux ind = quorum light induction in luxS cqsA deficient V. cholerae; V. cholerae BH1578 lux reporter, luminescence, 6 h; AID 588436; hit rate 0.16% among 350,000; activation, % at 18.7 µM; in the data active means activation mostly above about 9.7%, no sharp cut-off
SSB-PriA inh = blocks PriA binding to SSB C-terminal tail. hit rate 0.6% among 430,000. inhibition, % at 33 µM. AlphaScreen SSBct-PriA binding, biotinylated peptide. AID 1272365; in the data active means inhibition mostly above about 37%, no sharp cut-off; inactive means mostly below about 20%
FadD28 binding = blocks FadD28 binding to the bisubstrate probe. fluorescence polarization. inhibition, % at 12.5 µM. hit rate 0.22% among 360,000. AID 588549; in the data active means inhibition above about 8.5%, passing the limit was not always enough
PrP UTR inh = inhibition of PrP 5' UTR reporter expression. cell-based PrP 5' UTR mRNA reporter, plate reader. inhibition, % (test concentration not listed). hit rate 0.35% among 340,000; in the data active means inhibition above about 52%
A number is an active result; . = inactive; ? = inconclusive; / = no result given; + = active, no number; ! = not confirmed by another sample.

SMILES	PrPC surface inh	BH1578 lux ind	SSB-PriA inh	FadD28 binding	PrP UTR inh
CCN(CC)Cc1cc(Nc2c3ccccc3nc3c4ccccc4n(C)c23)cc(CN(CC)CC)c1O	.	/	51	.	.
CC(C)(C)c1ccc(C(=O)N2CCNCC2)cc1	.	.	.	.	.
Nc1nc(-c2ccccn2)nc(N)c1Cc1ccccc1F	.	.	95	.	.
CC(C)(C)c1csc(NC(=O)Cc2cccs2)n1	.	.	.	.	.
Cc1cccc(OCc2nc(-c3ccccn3)n[nH]2)c1	.	.	90	.	.
Cc1ccc(C)c(OCC(=O)Nc2cccc(S(=O)(=O)NC3=NCCCCC3)c2)c1	.	.	49	.	.
COc1cccc(-c2nc(COC(=O)c3nnn(-c4ccc(Cl)cc4)c3C)c(C)o2)c1OC	/	/	.	/	/
CCOc1ccccc1C(=O)NCC[C@H](O)c1ccccc1	/	/	43	/	/
COc1cccc(C(=O)Nc2c(C)nc3scc(C)n3c2=O)c1OC	/	/	.	/	/
COc1cc(C2c3cc4c(cc3OC(Nc3ccc(C(=O)O)cc3)C2C)OCO4)cc(OC)c1OC (stereo unspecified)	.	.	.	.	.
N=C1c2ccccc2CN1NC(=O)CC12CC3CC(CC(C3)C1)C2	.	.	.	22	.
COc1ccc(-c2cn3c(C)c(C(=O)N(C)c4ccccc4)sc3n2)cc1	/	/	38	/	/
Cc1ccc(/C=C/C(=O)C2C(=O)c3ccccc3C2=O)cc1	.	.	.	11	.
Cc1cc2ncc3c(n2n1)CCN(S(=O)(=O)c1cn(C)cn1)C3	/	/	.	/	/
CCCCn1c(=O)[nH]c(=O)c2c1nc(CN1C(=O)c3ccccc3S1(=O)=O)n2CCC	.	/	.	.	.
COC(=O)c1ccc2c(=O)n(CCCC(=O)NCc3ccccc3Cl)c(=S)[nH]c2c1	/	/	.	/	/
O=S(=O)(NCCNc1ccc(Nc2ccccn2)nn1)c1ccccc1Cl	/	/	89	/	/
CC1=C(C(=O)Nc2cccnc2)C(c2cccnc2)n2nc(-c3cccs3)nc2N1 (stereo unspecified)	.	.	.	.	.
O=[N+]([O-])c1cccnc1SCc1ccccc1	.	.	48	/	.
O=C(Nc1ccccc1[N+](=O)[O-])C(=O)N1CCN(c2ccccc2F)CC1	/	/	36	/	/
O=S(=O)(NCCn1ccnc1-c1ncccn1)c1ccc2c(c1)CCCC2	/	/	96	/	/
CN(C)S(=O)(=O)c1ccc(C(=O)NCc2ccccc2)cc1	.	.	.	.	.
CCOc1ccc2[nH]c3c(N4CCN(c5ccccn5)CC4)ncnc3c2c1	.	.	39	.	.
CC(=O)c1c(C)[nH]c(C(=O)NC2CCSc3c(F)cccc32)c1C (stereo unspecified)	/	/	88	/	/
COc1ccc(CNC(=O)C2CCN(S(=O)(=O)c3c(C)n[nH]c3C)CC2)cc1	.	.	.	.	.
SMILES	PrPC surface inh	BH1578 lux ind	SSB-PriA inh	FadD28 binding	PrP UTR inh
C[C@H](CO)N1C[C@H](C)[C@@H](CN(C)S(=O)(=O)c2cccs2)Oc2ccc(NC(=O)Nc3ccc(C(F)(F)F)cc3)cc2C1=O	.	.	.	27	.
NC(=NOC(=O)COc1ccc2ccccc2c1)c1cccnc1	/	/	.	/	/
CCOC(=O)CSc1nc(C)c2ccccc2n1	.	.	.	?	.
CC1CCCC(=NNc2ccc([N+](=O)[O-])cc2[N+](=O)[O-])C1 (stereo unspecified)	/	/	58	/	/
CO/N=C/c1ccc(N2CCN(C)CC2)c([N+](=O)[O-])c1	/	/	+	/	/
Oc1c(N=Nc2ccc(F)cc2)ccc2ccccc12	.	.	39	.	.
C[C@]12CC[C@H]3C(CCC4(O)CC(O)CC[C@]34C=O)C1=CC[C@H]2c1ccc(=O)oc1 (stereo partly specified)	.	.	.	.	/
O=C(Cc1ccc(F)cc1)NCCS(=O)(=O)N1CCN(c2cccc(Cl)c2)CC1	.	.	38	.	.
O=C(CCSc1ccccc1)N1CCN(c2ccccc2)CC1	.	.	.	.	.
O=C(CCl)c1ccc(O)c2ncccc12	/	/	121	/	/
O=c1ccc(-c2ccc([N+](=O)[O-])cc2)nn1-c1ccccc1	.	.	.	.	.
CCOC(=O)N1CCN(C(=O)Cn2nc(C)c3sc4ccccc4c3c2=O)CC1	.	.	.	.	.
COc1ccccc1OCC(=O)N1c2ccccc2CC1C(N)=O (stereo unspecified)	/	/	.	/	/
COc1ccc(Nc2nc(Nc3ccc(F)cc3)nc(N3CCOCC3)n2)cc1OC	/	/	37	/	/
CCCN1CCCc2cc(CCNS(=O)(=O)c3ccccc3)ccc21	/	/	.	/	/
O=C(NCCc1ccccc1)c1ccc2c(=O)[nH]c3c(C(=O)NCC4CCCO4)sc(=S)n3c2c1 (stereo unspecified)	.	.	.	61	.
O=C(NCC1CCCO1)c1sc(=S)n2c1[nH]c(=O)c1ccc(C(=O)N3CCCCC3)cc12 (stereo unspecified)	.	.	.	10.0	.
O=C(N/N=C\c1c[nH]c2ccccc12)c1cc(-c2ccc(Cl)s2)[nH]n1	/	/	.	/	/
CCCCCCCC(=O)N/N=C/c1ccc(Sc2cccc3cccnc23)o1	/	/	+	/	/
COc1cc(/C=C(\C#N)C(=O)c2ccc(O)c(O)c2)cc(I)c1O	.	.	.	12	.
Fc1ccc2nc(Nc3nc4cc5c(cc4s3)OCO5)sc2c1	.	.	.	.	.
COC(=O)c1ccccc1-c1c2ccc(=N)cc-2oc2cc(N)ccc12	.	.	.	129	.
CC(=O)N1N=C(c2ccsc2)CC1c1cn(-c2ccccc2)nc1C (stereo unspecified)	/	/	.	/	/
O=C(NCc1cccnc1)C(=O)Nc1ccc2c(c1)OCCO2	/	/	.	/	/
COc1ccc(C(=O)Nc2nnc(-c3ccc(Br)s3)o2)cc1OC	/	/	.	/	/
SMILES	PrPC surface inh	BH1578 lux ind	SSB-PriA inh	FadD28 binding	PrP UTR inh
CNC(=O)C(=O)Nc1cc(C)ccc1C	/	/	.	/	/
Oc1ccc(CNc2ccccn2)c2cccnc12	.	/	/	/	/
Cc1ccc(COC(=O)c2cc([N+](=O)[O-])ccc2N2CCOCC2)cc1	.	.	/	.	77
Clc1cccc(CNc2ccn3nc(-c4ccccc4)cc3n2)c1	.	.	/	.	/
CCNC(=S)N(Cc1ccc2c(c1)OCO2)C1CC(=O)N(c2ccc(OC)cc2)C1=O (stereo unspecified)	.	50	.	.	.
O=C(NCc1ccc2c(c1)OCO2)c1cn(-c2cccc(F)c2)nn1	/	/	.	/	/
Cc1ccc(S(=O)(=O)N(C)c2c(C)ccc(S(=O)(=O)N(C)CCCC(=O)O)c2C)cc1	/	/	.	/	/
CN(C)CCCN(C(=O)c1ccc(C(=O)c2ccccc2)cc1)c1nc2cc3c(cc2s1)OCCO3	.	.	41!	.	.
O=[N+]([O-])c1cc(S(=O)(=O)C(F)(F)F)ccc1N1CCN(c2ccccc2)CC1	.	.	47	.	.
S=c1[nH]nc(-c2ccco2)n1N=C/C(Cl)=C/c1ccccc1	/	/	.	/	/
COC(=O)c1ccccc1NC(=O)CC(NCCN(C)C)C(=O)O (stereo unspecified)	/	/	.	/	/
COC1(C)CC2C(CC1OC(=O)c1cc([N+](=O)[O-])cc([N+](=O)[O-])c1)C2(C)C (stereo unspecified)	.	.	74	.	.
O=c1[nH]c(-c2ccccc2)cn1C1CCN(Cc2ccc(-c3nc4ccc(Br)cc4nc3-c3ccccc3)cc2)CC1	31	/	/	/	/
COC(=O)c1ccc(Cn2cc(C(F)(F)F)cc([N+](=O)[O-])c2=O)cc1	.	+	.	.	.
COC(=O)c1ccc(CSc2nc3c(cnn3-c3ccccc3OC)c(=O)[nH]2)cc1	/	/	.	/	/
N#CC1(NC(=O)COC(=O)C2=COCCO2)CCCCC1	.	.	.	18	.
Cc1cccc(CC(=O)NCC(O)Cc2ccccc2)c1 (stereo unspecified)	/	/	21	/	/

Compound activity: PubChem, several laboratories
